The nature of assay [1]: Wnt pathway potentiators raising nuclear beta-catenin – imaging, WNT3A-conditioned medium, mouse C2C12, NPC library, primary screen (AID 1117326). The settings on record: stronger effect = higher value.
The nature of assay [2]: stimulators of insulin release from INS-1E, primary screen, cell-based, 5 mM glucose, NPC library (AID 1117329;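 active means compound raises insulin release from rat beta cells at 5 mM glucose, no numeric limit stated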). The settings on record: rat INS-1E insulin secretion, at 10 µM, stronger effect = higher value.
Assay [3] is described as follows: GLP1 release stimulators, primary, NCI-H716, NPC library (AID 1117341;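 active means compound raises GLP1 secretion from the human gut endocrine cells, with no numeric limit stated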). The settings on record: NCI-H716 cells, at 10 µM, stronger effect = higher value.
For assay [4], the target named is NAD(+) hydrolase SARM1 (Homo sapiens) (UniProt Q6SZW1). The assay is described as follows: blocking NAD cleavage by SARM1 SAM-TIR – cell lysate, NAD-Glo luminescence (AID 1508614;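 active means compound whose remaining NAD level is above about 45 nM, limit read from the data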). The settings on record: SAM-TIR HEK293T lysate NADase, at 1 µM, stronger effect = higher value.
In assay [5] the target is Mitogen-activated protein kinase 7 (Homo sapiens) (UniProt Q13164). The assay is described as follows: Gal4-ERK5 driven luciferase induction – cell-based, HTS, primary screen (AID 1508626;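 active means luciferase signal above three times the same-plate solvent-only control wells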;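 further: luciferase driven by Gal4-ERK5 fusion binding five Gal4 sites before minimal TATA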). The settings on record: HeLa Gal4-ERK5 transactivation, 18 h, at 5 µM, stronger effect = higher value.
A short description of assay [6]: viability loss with induced miR-34 in A549 – imaging, A549 dox-inducible miR-34, nuclei and caspase counts, primary screen (AID 1347080;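 active means compounds whose cell count with miR-34 switched on is under 0.7 times the count with it off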). Conditions: A549 miR-34 inducible, Hoechst nuclei count, 48 h.
Assay [7] can be described thus: compounds altering viability of human ES cells (AID 493140; call rule not given here;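 further: cells exposed to compounds for four days before counting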). Conditions: human embryonic stem cell survival screen; stronger effect = higher value.
The nature of assay [8]: EMT-state selective cytotoxicity in co-culture – imaging, PC-3E GFP, TEM4-18 mCherry, primary screen (AID 1345086;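 active means compounds killing one labelled cell type while sparing the other, by normalised counts and ratio limits, not self-fluorescent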;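 further: cells exposed to compound for 72 h before imaging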;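 on red/green cell ratio (normalised): normalised mesenchymal count divided by normalised epithelial count so high means epithelial killing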). The settings on record: PC-3E GFP / TEM4-18 mCherry co-culture, imaging cell counts, at 1 µM.
A short description of assay [9]: MELAS cybrid and Rieske KO viability enhancers – cell-based, MELAS cybrids, Rieske KO mouse fibroblasts, CellTiter-Glo, primary screen (AID 1508586;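 active means mean z-score across replicates of 1.96 or higher in either the MELAS or the Rieske mutant cell line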;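 further: z relative to plate mean and SD of compound and empty wells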). Conditions: low glucose. (Cellular ATP, detected with luciferase, serves as a proxy for viable cell number.)
A short description of assay [10]: growth inhibition of GSK3B-pretreated HCT116 cells – cell-based, CellTiter-Glo, 0.2 to 20 µM (AID 1117336;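 active means compounds lowering colon cancer cell viability after pretreatment blocking the GSK3B kinase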). Conditions: HCT116 viability after GSK3B inhibitor, at 20 µM, stronger effect = higher value.
Assay [11] in a line: inhibition of endothelial tube formation, primary screen, imaging, VEGF stimulated, CD31 staining, tube area, NPC library (AID 1117340;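 active means compound that reduces growth-factor-driven endothelial tube area in a mixed cell culture, no cutoff stated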). Conditions: VEGF-stimulated ADSC/ECFC co-culture, at 10 µM, stronger effect = higher value.
Assay [12] in a line: HCT116 colon cancer cell growth inhibition, primary screen, CellTiter-Glo luminescence, NPC library (AID 1117342;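 active means compounds that lower survival of HCT116 colon cancer cells in the luminescence readout, no numeric limit stated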). Conditions: at 20 µM (top of the series).
Assay [13] can be described thus: reduced SW480 viability measured with CellTiter-Glo, NPC library, primary (AID 1117343;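 active means compounds that lower viability of the colon cancer cells in the luminescence readout, with no numeric limit stated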). The settings on record: CellTiter-Glo luminescence; at 20 µM (top of the series) unless noted.
A short description of assay [14]: NPC library primary testing for decreased DLD-1 cell viability via CellTiter-Glo (AID 1117346;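 active means compounds that lower survival of DLD-1 colon cancer cells in the luminescence readout, no cutoff given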). Conditions: DLD-1 viability, CellTiter-Glo luminescence; at 20 µM (top of the series).
Setting [15] is: stronger effect = lower value, cell number ratio, induced over uninduced.
The mark [16] stands for this setting: measured here: relative caspase fold change +Dox/-Dox.
The mark [17] stands for this setting: measured here: total cells with miR-34 induction, stronger effect = lower value.
[18] abbreviates: measured here: total cells without miR-34 induction.

The source made the active and inactive calls. Unless noted, no stated cut-off is given here; in the data, active means nuclear beta-catenin stimulation mostly above about 4.2% (no sharp cut-off); inactive means mostly below about 10%.

NAD(+) hydrolase SARM1 (Homo sapiens), sequence (Q6SZW1 whole entry, looked up, the tested form may be a part): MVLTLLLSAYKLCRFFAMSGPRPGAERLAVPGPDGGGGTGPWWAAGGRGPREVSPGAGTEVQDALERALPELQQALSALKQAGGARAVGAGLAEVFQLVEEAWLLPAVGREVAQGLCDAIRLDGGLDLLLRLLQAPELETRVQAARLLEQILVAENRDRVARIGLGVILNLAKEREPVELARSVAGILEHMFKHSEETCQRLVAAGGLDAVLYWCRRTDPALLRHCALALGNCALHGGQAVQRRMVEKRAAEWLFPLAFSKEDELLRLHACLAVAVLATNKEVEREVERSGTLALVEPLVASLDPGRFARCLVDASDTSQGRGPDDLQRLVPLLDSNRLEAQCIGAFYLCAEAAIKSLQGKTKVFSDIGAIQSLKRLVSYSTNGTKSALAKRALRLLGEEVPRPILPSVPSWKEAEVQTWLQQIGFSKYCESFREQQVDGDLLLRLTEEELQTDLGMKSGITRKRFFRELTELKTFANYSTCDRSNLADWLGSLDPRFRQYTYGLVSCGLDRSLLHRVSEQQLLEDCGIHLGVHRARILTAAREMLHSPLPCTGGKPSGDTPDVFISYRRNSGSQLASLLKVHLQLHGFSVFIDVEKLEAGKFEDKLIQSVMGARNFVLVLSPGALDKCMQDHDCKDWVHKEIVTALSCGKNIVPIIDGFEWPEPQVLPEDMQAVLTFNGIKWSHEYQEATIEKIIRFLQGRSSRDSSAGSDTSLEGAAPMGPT
Mitogen-activated protein kinase 7 (Homo sapiens), sequence (Q13164 whole entry, looked up, the tested form may be a part): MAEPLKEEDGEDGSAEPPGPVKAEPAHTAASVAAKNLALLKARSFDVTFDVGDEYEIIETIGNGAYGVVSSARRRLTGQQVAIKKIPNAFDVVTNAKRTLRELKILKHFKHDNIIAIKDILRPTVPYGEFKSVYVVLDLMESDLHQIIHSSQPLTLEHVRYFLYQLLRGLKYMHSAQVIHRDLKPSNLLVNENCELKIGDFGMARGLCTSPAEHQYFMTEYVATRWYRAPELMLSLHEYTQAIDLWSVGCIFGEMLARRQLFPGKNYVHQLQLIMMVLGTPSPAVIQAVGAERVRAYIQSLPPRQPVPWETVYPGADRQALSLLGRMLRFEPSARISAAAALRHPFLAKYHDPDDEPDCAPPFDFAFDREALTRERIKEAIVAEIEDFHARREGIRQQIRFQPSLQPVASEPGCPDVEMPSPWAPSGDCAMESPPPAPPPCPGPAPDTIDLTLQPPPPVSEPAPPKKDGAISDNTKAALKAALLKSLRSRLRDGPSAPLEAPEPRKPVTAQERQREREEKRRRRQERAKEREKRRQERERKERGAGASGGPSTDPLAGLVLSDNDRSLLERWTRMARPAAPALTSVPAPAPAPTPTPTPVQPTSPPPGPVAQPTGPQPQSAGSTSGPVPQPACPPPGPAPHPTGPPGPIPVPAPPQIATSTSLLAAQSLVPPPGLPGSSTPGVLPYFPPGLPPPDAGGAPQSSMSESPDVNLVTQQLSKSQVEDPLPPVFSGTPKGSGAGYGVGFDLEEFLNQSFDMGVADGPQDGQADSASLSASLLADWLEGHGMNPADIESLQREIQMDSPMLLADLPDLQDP

On to `CCCCN1CCCC1C(=O)Nc1c(C)cc(C)cc1C` (centres undefined), for which the nuclear beta-catenin stimulation in assay [1] (at 10 µM) is 1% (inactive); in [1] (stimulation, at 2 µM), -0.4%. Further, in [2], the insulin secretion stimulation was 0% (inactive). In addition, the GLP1 secretion stimulation in assay [3] is -3.8% (inactive).

As for `CC(C)(CO)[C@@H](O)C(=O)NCCC(=O)NCCSSCCNC(=O)CCNC(=O)[C@H](O)C(C)(C)CO`, the nuclear beta-catenin stimulation in assay [1] (at 10 µM) is 0% (inactive); in assay [1] (stimulation, at 2 µM) it was -1.3%. In assay [2], the insulin secretion stimulation was 0.15% (inactive). In [3], the GLP1 secretion stimulation is 2% (inactive). Further, in assay [4], the remaining NAD is 10 nM (inactive). For the same molecule, in [5], the luciferase signal was 160 AU (active).

In the case of `CSc1ccc(/C=C2/C(C)=C(CC(=O)O)c3cc(F)ccc32)cc1`, the nuclear beta-catenin stimulation in assay [1] (at 10 µM) was -1.4% (inactive); in [1] (stimulation, at 2 µM), -0.1%. Besides, in [2], the insulin secretion stimulation was 1.85% (inactive). Also, in assay [3], the GLP1 secretion stimulation is 9.9% (inactive).

Consider `O=C(O)CCC(=O)OC[C@@H](NC(=O)C(Cl)Cl)[C@H](O)c1ccc([N+](=O)[O-])cc1`, for which the nuclear beta-catenin stimulation was 2.4% (inactive) in assay [1] (at 10 µM) and 0.4% in assay [1] (stimulation, at 2 µM). Besides, the insulin secretion stimulation in assay [2] is 0% (inactive). In addition, in assay [3], the GLP1 secretion stimulation was 4.4% (inactive). Moreover, the fold change in assay [6] (setting [15]) was 0.886 (inactive); in assay [6] (setting [16]), 1.1. Moreover, the cell count in [6] (setting [17]) was 11000; in assay [6] (setting [18]), 12500. In addition, the remaining NAD in assay [4] is 10 nM (inactive). Besides, the luciferase signal in [5] was 44 AU (inactive).

As for `CC(=O)N(CC(O)CN(C(C)=O)c1c(I)c(C(=O)NCC(O)CO)c(I)c(C(=O)NCC(O)CO)c1I)c1c(I)c(C(=O)NCC(O)CO)c(I)c(C(=O)NCC(O)CO)c1I` (centres undefined), in [7], the survival was 2.67 (inactive). Moreover, the nuclear beta-catenin stimulation in assay [1] (at 10 µM) is 0.8% (inactive); in [1] (stimulation, at 2 µM), 1.9%. For the same molecule, the insulin secretion stimulation in assay [2] was 0.95% (inactive). The GLP1 secretion stimulation in [3] is 2% (inactive). Also, the red/green cell ratio (normalised) in assay [8] (actives lie on both sides, counts scaled to control wells, 1 = unselective) was 1.05 (inactive). Moreover, the normalised cell number in assay [8] (measured here: epithelial PC-3E GFP cell survival) was found to be 1; in [8] (measured here: mesenchymal TEM4-18 mCherry cell survival) it was 1.05. In addition, the values for the fold change in [6] (setting [15]) and in [6] (setting [16]) were 0.892 (inactive) and 0.943, respectively. In addition, the results for the cell count in assay [6] (setting [17]) and in assay [6] (setting [18]) were 8820 and 9890, respectively. Further, the z-score in assay [9] (MELAS cybrid survival, CellTiter-Glo 48 h, stronger effect = higher value) is 0.435 (inactive); in [9] (Rieske KO mouse fibroblast survival, CellTiter-Glo 72 h), -0.343. For the same molecule, the remaining NAD in assay [4] is 10 nM (inactive).

`Cn1cc(S(C)=O)c(=O)c2ccc(F)cc21` (centres undefined): the nuclear beta-catenin stimulation was 0.3% (inactive) in assay [1] (at 10 µM) and 10.4% in assay [1] (stimulation, at 2 µM). Besides, the viability decrease in assay [10] is -6.9% (inactive). In [11], the tube area decrease was 1.1% (inactive). For the same molecule, the inhibition of viability in assay [12] was 4.2% (inactive). In addition, the viability decrease (inhibition) was -1.3% (inactive) in assay [13] and -1.8% (inactive) in [14].

For the molecule `CCOC(=O)c1ccccc1O`, the nuclear beta-catenin stimulation in assay [1] (at 10 µM) is 1.4% (inactive); in assay [1] (stimulation, at 2 µM), 8.4%. Further, the viability decrease in assay [10] is 4.2% (inactive). In assay [11], the tube area decrease was -12.2% (inactive). The inhibition of viability in assay [12] was 3.3% (inactive). Moreover, the viability decrease (inhibition) in assay [13] was -4.5% (inactive); in assay [14] it was -2.7% (inactive).

As for `CCCCC[C@@H](O)CC[C@H]1[C@@H]2Cc3cccc(OCC(=O)O)c3C[C@@H]2C[C@@H]1O`, the nuclear beta-catenin stimulation is -0.3% (inactive) in assay [1] (at 10 µM) and 0.2% in [1] (stimulation, at 2 µM). Moreover, the insulin secretion stimulation in assay [2] was -0.45% (inactive). Further, the GLP1 secretion stimulation in [3] was 8.8% (inactive).

Regarding `Cc1cc(OI)c(C(C)C)cc1-c1cc(C(C)C)c(OI)cc1C`, the nuclear beta-catenin stimulation was 0% (inactive) in assay [1] (at 10 µM) and 5.1% in assay [1] (stimulation, at 2 µM). In addition, in assay [10], the viability decrease is 13.9% (inactive). The tube area decrease in assay [11] was 4.7% (inactive). Moreover, the inhibition of viability in assay [12] was -41.6% (inactive). The viability decrease (inhibition) in assay [13] was 10.4% (inactive); in assay [14], 18.8% (inactive).

Values taken from PubChem BioAssay.
